We go through eight molecules from PubChem BioAssay (NCATS).

The nature of assay [1]: AP1 Signaling Pathway (AID 357; active = well fitted curve in either direction with a large enough effect, not every such curve was filed as active;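 also: ME-180 reporter cells stimulated with EGF at its EC50 level; % is scaled to controls: 0 for no effect and ±100 for the full control effect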). Conditions: ME-180 AP-1-bla reporter, EGF-induced, beta-lactamase ratio, 5 h; at 17.2 µM (top of the series) unless noted. In a few lines:
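Cells are seeded overnight, exposed to compound titrations and an EC50 level of EGF for 5 hours at 37 °C, then loaded with CCF4 dye for 2.5 hours. Beta-lactamase activity under the AP-1 element is read as a blue/green ratio.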

Assay [2] in a line: NFAT Signaling Pathway (AID 444; active = well fitted curve in either direction with a large enough effect, not every such curve was filed as active;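 also: carbachol stimulus at about its EC50 of 1 µM final; % is scaled to controls: 0 for no effect and ±100 for the full control effect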). The settings on record: Jurkat NFAT-bla M1, carbachol, beta-lactamase ratio, 5 h; at 17.2 µM (top of the series) unless noted. In short, it runs like this:
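Jurkat cells with NFAT-driven β-lactamase reporter and co-expressed M1 receptor, stimulated with carbachol (final 1 uM, ~EC50), compound titration, 5 h at 37 °C. CCF4 loaded 1 h at RT; 460/530 nm ratio gave %activity and AC50.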

The target of assay [3] is Glucocorticoid receptor (Homo sapiens) (UniProt P04150). Briefly: GR-GFP Redistribution (AID 450;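 active = compounds whose dose series gives a full or clear partial fitted curve of increased nuclear translocation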; also: potency is read from the fitted curve at half-maximal effect). Conditions: U2OS GR-GFP nuclear translocation, laser cytometry, 2 h.
Assay [4] has the same target. The assay is described as follows: GR-EFC Redistribution (AID 451; calls by dose curve; also: potency is read from the fitted curve at half-maximal effect). The settings on record: CHO-K1 GR-EFC translocation, beta-gal luminescence, 2 h. In a few lines: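 CHO-K1 cells expressing nuclear EA and GR-ED fragments of b-gal; compounds titrated up to 46 uM final, 2 h at 37 C. GR nuclear translocation read as complemented b-gal luminescence after 1 h RT detection.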

The target of assay [5] is Mitogen-activated protein kinase 10 (Mus musculus) (UniProt Q61831). The assay is described as follows: JNK3 AlphaScreen Assay (AID 530; active = well fitted curve in either direction with a large enough effect, not every such curve was filed as active;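 also: kinase came from lysate of stimulated human HepG2 cells; signal reports phosphorylation of biotinylated GST-cJun 1-79 at Ser73 with 10 µM ATP; % is scaled to controls: 0 for no effect and ±100 for the full control effect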). In short, it runs like this:
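Pre-activated (IL-1β/TNFα) JNK3 in HepG2 lysates phosphorylates biotin-GST-cJun(1-79), 10 uM ATP; anti-phospho-cJun(Ser73) AlphaScreen read at room temperature, pH 7.6 Tris buffer. Compounds pre-incubated 15 min as titrations.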
On the technique in general: In Alpha technology, singlet oxygen from a donor bead excites a nearby acceptor bead.

For assay [6], the target named is 3',5'-cyclic-AMP phosphodiesterase 4B (Homo sapiens) (UniProt Q07343). The assay is described as follows: qHTS Assay for Inhibitors of PDE-IV (AID 607; active = well fitted activation curve with a large enough effect in the main read-out, with a control signal flat, not every such curve was filed as active; also: % of control where 0% means no effect). In short, it runs like this: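 HEK293 ACTOne cells with CNG channel (1000/well), endogenous PDE4; membrane potential dye, compounds up to 22.9 uM final. Fluorescence Ex 535/Em 590; RO 20-1724 (100 uM final) as reference.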
A general note: Quantitative high-throughput screening tests each substance at several concentrations.

Assay [7] concerns the target Guanine nucleotide-binding protein G(i) subunit alpha-1 (Homo sapiens) (UniProt P63096). The assay is described as follows: qHTS Assay for Inhibitors of RGS12 GoLoco Motif Activity (Green Fluorophore) (AID 879).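 Also: 0% = labeled peptide with Gαi1 and full inhibition = labeled peptide alone without protein; negative values mean loss of peptide binding seen as reduced polarization.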 In short, it runs like this:
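Fluorescence polarization assay: 50 nM Gαi1 with 10 nM FITC-labeled RGS12 GoLoco peptide in 10 mM Tris pH 7.5, 150 mM NaCl, 0.1 mM GDP, 0.05% NP40, 10 min at room temperature with compound.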

The nature of assay [8]: qHTS Assay for Identification of Small Molecule Agonists for Thrombopoietin (TPO) Signaling Pathway (AID 917). Also: % is scaled to controls: 0 for no effect and ±100 for the full control effect. In short, it runs like this:
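Murine Ba/F3 cells stably expressing human TPO receptor and a Glycoprotein IIb promoter–luciferase reporter were IL-3-starved overnight, then treated with compounds plus TPO (26 pM final, its EC50) for 24 hrs at 37 C; luminescence was read.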

In assay [9] the target is Muscarinic acetylcholine receptor M1 (Rattus norvegicus) (UniProt P08482). Briefly: qHTS Assay for Antagonists of Acetylcholine Muscarinic M1 Receptor: Measurement of IP-One Response (AID 944). Also: nearly all actives have a fitted effect of over 75% in size. In a few lines: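 CHO cells stably expressing rat M1, pretreated 10 min with compound, then stimulated 30 min with carbachol at EC80 (200 nM) in LiCl-containing buffer pH 7.4; IP1 accumulation read by HTRF competition (665/620 nm).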

The target in assay [10] is Pyruvate kinase (Leishmania mexicana) (UniProt Q27686). The assay is described as follows: qHTS Validation Assay for Inhibitors of Leishmania Mexicana Pyruvate Kinase (AID 945).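 Also: 0% = DMSO only neutral control wells.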 In a few lines: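 qHTS eight-point titrations against 0.2 nM LmPYK (E451W) in imidazole buffer pH 7.2 with 0.5 mM PEP, 0.1 mM ADP; 1 h, room temperature. Readout: PKLight luminescence, normalized to neutral DMSO wells.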

The target of assay [11] is Pyruvate kinase PKM (Homo sapiens) (UniProt P14618). Briefly: qHTS Assay for Activators of Human Muscle Pyruvate Kinase (AID 954; active = well fitted curve in the direction sought with a large enough effect, not every such curve was filed as active;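 also: 0% = uninhibited enzyme and -100% = no enzyme or full thiadiazolimine inhibition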). In a few lines:
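Purified human PKM2 (0.1 nM) with 0.5 mM PEP (Km) and 0.1 mM ADP in 50 mM imidazole pH 7.2, KCl, MgCl2, 1 h at room temperature; ATP formed read by coupled luciferase luminescence. Normalized to no-enzyme/110 uM thiadiazolimine inhibition; 0.3 nM enzyme column for activation.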

Assay [12] deals with Alpha-galactosidase (Coffea arabica) (UniProt Q42656). The assay is described as follows: Counterscreen for Glucocerebrosidase Inhibitors: qHTS Assay for Coffee Bean alpha-Galactosidase at pH 4.5 (AID 957).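 Also: plate controls were enzyme alone for no effect and no enzyme for full effect.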 In a few lines: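 Coffee bean enzyme (2 nM) with 80 uM 4-methylumbelliferyl alpha-D-galactopyranoside in 50 mM citric acid, 0.005% Tween-20, pH 4.5, 20 min at room temperature; compounds 0.7 nM–77 uM. Stopped at pH 10, fluorescence 365/440 nm; AC50 from Hill fits.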
In general terms: Counterscreens check selectivity or assay interference.

In assay [13] the target is Alpha-galactosidase A (Homo sapiens) (UniProt P06280). Briefly: Counterscreen for Glucocerebrosidase Inhibitors: qHTS Assay for Human alpha-Galactosidase at pH 4.5 (AID 992). Also: 0% is about no effect. In short, it runs like this: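 Human enzyme (2 nM) with 80 uM 4-methylumbelliferyl alpha-D-galactopyranoside in 50 mM citric acid, 0.005% Tween-20, pH 4.5, 20 min at room temperature. Compounds 0.7 nM–77 uM; fluorescence Ex 365/Em 440 after pH 10 stop; AC50 from Hill fits.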

The target of assay [14] is alpha-glucosidase (Oryza sativa, rice) (UniProt Q653V4). The assay is described as follows: Counterscreen for Glucocerebrosidase Inhibitors: qHTS Assay for Rice alpha-Glucosidase at pH 5.0 (AID 997).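 Also: 0% = full activity with enzyme and -100% = basal without enzyme.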 In short, it runs like this: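 Rice alpha-glucosidase (4 nM final) with 400 uM 4-methylumbelliferyl-alpha-D-glucopyranoside in citrate buffer pH 5.0, 20 min at room temperature, stopped at pH 10; fluorescence 365/440 nm, compounds 0.7 nM–77 uM, AC50 from Hill fits.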

The target in assay [15] is Alpha-galactosidase (Coffea arabica) (UniProt Q42656). Briefly: Counterscreen for Glucocerebrosidase Inhibitors: qHTS Assay for Coffee Bean alpha-Galactosidase at pH 5.9 (AID 998).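 Also: plate controls were uninhibited enzyme for no effect and no-enzyme basal signal for full effect.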 In short, it runs like this:
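Green coffee bean enzyme (2 nM) with 4-methylumbelliferyl alpha-D-galactopyranoside (80 uM) in 50 mM citric acid, 0.005% Tween-20, pH 5.9, 20 min at room temperature; compounds 0.7 nM–77 uM. Stopped at pH 10, fluorescence Ex365/Em440; Hill-fit AC50.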

Assay [16] is described as follows: Stat Signaling Pathway (AID 446; active = well fitted curve in either direction with a large enough effect, not every such curve was filed as active). In a few lines: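 ME-180 cells carrying a SIE-driven beta-lactamase reporter are stimulated with 40 pM IL-6 for 5 h at 37C in the presence of compound. The 460/530 nm FRET substrate ratio is read after 2.5 h at RT. Data are normalised to 300 pM IL-6 and to 125 nM JAK inhibitor controls.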
Assay [17] addresses Muscarinic acetylcholine receptor M1 (Rattus norvegicus) (UniProt P08482). Briefly: qHTS Assay for Antagonists of Acetylcholine Muscarinic M1 Receptor: Kinetic Measurement of Intracellular Calcium Response (AID 943). Also: potency is read from the fitted curve at half-maximal effect; nearly all actives have a fitted effect of over 75% in size. In short, it runs like this:
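CHO cells expressing rat M1 receptor, Fluo-4 loaded, preincubated 10 min with compound, then stimulated with EC80 carbachol (100 nM final). Kinetic calcium fluorescence over 4 min; response taken as peak over basal signal.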

Assay [18] deals with Ubiquitin carboxyl-terminal hydrolase 1 (Homo sapiens) (UniProt O94782). The assay is described as follows: Inhibitors of USP1/UAF1: Pilot qHTS (AID 504865).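 Also: rhodamine fluorescence freed from ubiquitin-rhodamine substrate followed over time; top concentration of the series differs between compounds; % is scaled to controls: 0 for no effect and ±100 for the full control effect; nearly all actives have a fitted effect of over 35% in size.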 In a few lines:
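USP1/UAF1 complex (1nM) preincubated with compound 15 min at room temperature, then Ub-Rho substrate (150nM final) added. Fluorescence read kinetically at 480/540 nm, 6 reads every 60 seconds. Buffer: 50mM HEPES pH 7.8, 0.5mM EDTA, 0.1 mg/ml BSA, 1mM TCEP, 0.01% Tween-20.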

Assay [19] can be described thus: qHTS Assay for Identification of Small Molecule Agonists for Hypoxia Response Element Signaling Pathway (AID 914; active = well fitted activation curve with a large enough effect in the signal ratio, with a control signal flat, not every such curve was filed as active; the % refers to the signal ratio; also: % of control where 0% means no effect). The settings on record: ME-180 (cervical carcinoma) HRE-bla reporter, beta-lactamase ratio, CoCl2, 17 h; activation: stronger effect = higher value. In short, it runs like this:
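Positive modulation of EC50 CoCl2-induced hypoxia response element signaling is measured in ME-180 cells with a beta-lactamase reporter. Compounds are titrated, incubation runs 17 hours, and %Activity derives from the blue/green ratio.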

Assay [20] in a line: qHTS Assay for Identification of Small Molecule Antagonists for NFkB Signaling Pathway (AID 895; active = well fitted inhibition curve with a large enough effect in the signal ratio, with a control signal flat, not every such curve was filed as active; the % refers to the signal ratio; also: % is scaled to controls: 0 for no effect and ±100 for the full control effect). In short, it runs like this:
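ME-180 NFkB-bla cells (beta-lactamase under NFkB response element), plated overnight, treated with compound then 10 pM TNF alpha (about EC50) for 5 hrs at 37 C. LiveBLAzer FRET read at 460/530 nm emission, 405 nm excitation.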

Values without a mark were called inactive. Inconclusive results are not listed. Activity calls are given as the source filed them. Unless noted, calls follow the shape of the dose curve; as a rule, active = well fitted curve in the direction sought with a large enough effect; inconclusive = small, poorly fitted or top-dose-only effect, or another doubt; inactive = no such curve, though single readings can be large; an effect the other way counts as inactive or inconclusive.

Chain of Guanine nucleotide-binding protein G(i) subunit alpha-1 (Homo sapiens) (P63096 whole entry, looked up): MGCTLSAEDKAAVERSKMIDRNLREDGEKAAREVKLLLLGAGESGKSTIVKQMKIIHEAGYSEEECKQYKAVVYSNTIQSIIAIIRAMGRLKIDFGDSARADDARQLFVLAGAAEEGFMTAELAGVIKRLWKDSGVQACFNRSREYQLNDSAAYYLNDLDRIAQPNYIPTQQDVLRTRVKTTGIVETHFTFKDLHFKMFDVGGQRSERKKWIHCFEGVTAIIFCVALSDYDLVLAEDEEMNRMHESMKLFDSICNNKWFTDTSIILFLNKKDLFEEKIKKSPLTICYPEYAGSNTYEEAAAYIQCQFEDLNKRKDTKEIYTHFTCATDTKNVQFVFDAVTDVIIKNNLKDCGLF
Chain of 3',5'-cyclic-AMP phosphodiesterase 4B (Homo sapiens) (Q07343 whole entry, looked up): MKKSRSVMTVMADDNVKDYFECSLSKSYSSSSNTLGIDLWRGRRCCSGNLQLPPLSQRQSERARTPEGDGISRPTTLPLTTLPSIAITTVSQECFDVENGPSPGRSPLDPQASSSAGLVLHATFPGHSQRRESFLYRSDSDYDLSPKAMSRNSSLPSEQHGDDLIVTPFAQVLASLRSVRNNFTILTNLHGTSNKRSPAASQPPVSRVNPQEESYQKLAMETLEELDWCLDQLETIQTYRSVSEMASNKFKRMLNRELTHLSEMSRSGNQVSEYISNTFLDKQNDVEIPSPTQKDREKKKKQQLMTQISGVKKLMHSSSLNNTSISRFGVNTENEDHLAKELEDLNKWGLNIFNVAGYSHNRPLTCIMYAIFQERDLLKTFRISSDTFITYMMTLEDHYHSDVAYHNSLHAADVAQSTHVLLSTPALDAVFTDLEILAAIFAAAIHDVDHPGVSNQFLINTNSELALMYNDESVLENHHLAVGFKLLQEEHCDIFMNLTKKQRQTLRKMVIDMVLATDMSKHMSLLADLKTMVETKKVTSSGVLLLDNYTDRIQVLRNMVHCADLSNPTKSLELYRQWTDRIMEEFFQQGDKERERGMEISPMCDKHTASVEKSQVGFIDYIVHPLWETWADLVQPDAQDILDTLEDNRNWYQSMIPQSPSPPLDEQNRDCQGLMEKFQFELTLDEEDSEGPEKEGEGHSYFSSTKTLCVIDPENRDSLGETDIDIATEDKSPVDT
Chain of Pyruvate kinase PKM (Homo sapiens) (P14618 whole entry, looked up): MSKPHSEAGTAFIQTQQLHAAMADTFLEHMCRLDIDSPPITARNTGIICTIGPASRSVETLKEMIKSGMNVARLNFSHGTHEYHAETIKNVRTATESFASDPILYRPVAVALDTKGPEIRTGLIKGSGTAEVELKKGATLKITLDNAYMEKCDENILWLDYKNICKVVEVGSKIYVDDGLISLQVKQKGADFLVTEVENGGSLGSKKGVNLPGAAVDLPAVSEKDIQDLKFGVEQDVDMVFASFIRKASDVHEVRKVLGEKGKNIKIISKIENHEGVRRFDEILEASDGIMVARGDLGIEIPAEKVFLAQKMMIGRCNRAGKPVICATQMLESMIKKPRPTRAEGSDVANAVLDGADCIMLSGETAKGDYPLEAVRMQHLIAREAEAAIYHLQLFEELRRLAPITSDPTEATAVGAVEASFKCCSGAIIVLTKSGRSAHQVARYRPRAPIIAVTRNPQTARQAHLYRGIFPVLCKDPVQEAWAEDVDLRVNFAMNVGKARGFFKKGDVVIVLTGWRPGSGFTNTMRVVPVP
Chain of Pyruvate kinase (Leishmania mexicana) (Q27686 2-499 E452W): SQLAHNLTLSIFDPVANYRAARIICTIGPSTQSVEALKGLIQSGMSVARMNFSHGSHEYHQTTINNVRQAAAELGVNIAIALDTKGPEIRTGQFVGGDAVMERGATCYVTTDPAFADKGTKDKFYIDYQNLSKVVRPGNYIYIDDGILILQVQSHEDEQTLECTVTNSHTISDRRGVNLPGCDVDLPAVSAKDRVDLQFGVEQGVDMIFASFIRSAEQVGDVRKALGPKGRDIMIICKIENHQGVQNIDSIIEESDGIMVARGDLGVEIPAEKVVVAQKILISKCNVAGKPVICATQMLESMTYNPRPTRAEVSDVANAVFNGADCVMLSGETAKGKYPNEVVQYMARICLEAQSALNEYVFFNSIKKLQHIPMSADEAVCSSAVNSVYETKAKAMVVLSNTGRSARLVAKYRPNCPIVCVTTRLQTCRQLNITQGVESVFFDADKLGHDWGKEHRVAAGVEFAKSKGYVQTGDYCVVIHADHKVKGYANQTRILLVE
Chain of Alpha-galactosidase (Coffea arabica) (Q42656 whole entry, looked up): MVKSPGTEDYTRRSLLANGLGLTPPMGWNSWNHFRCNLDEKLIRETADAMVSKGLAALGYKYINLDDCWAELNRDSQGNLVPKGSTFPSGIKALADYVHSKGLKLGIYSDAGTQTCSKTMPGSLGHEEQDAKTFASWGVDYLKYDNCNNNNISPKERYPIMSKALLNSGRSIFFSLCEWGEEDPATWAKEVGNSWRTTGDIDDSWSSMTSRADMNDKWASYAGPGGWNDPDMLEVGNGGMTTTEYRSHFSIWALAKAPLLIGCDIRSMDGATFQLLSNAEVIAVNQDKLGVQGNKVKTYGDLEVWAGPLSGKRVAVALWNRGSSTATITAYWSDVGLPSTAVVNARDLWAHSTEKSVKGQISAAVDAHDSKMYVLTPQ
Chain of Muscarinic acetylcholine receptor M1 (Rattus norvegicus) (P08482 whole entry, looked up): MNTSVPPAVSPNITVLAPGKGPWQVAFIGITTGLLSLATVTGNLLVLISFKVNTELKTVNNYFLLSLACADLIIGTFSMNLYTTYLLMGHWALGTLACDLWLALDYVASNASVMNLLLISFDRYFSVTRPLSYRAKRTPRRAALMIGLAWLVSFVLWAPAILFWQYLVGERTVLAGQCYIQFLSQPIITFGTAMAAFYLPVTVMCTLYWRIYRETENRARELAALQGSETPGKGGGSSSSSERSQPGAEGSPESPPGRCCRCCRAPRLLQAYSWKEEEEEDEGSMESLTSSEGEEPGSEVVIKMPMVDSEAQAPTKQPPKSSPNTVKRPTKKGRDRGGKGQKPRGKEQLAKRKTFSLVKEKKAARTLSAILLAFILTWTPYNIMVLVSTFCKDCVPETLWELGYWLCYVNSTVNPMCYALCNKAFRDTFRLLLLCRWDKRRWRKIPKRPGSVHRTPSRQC
Chain of Alpha-galactosidase A (Homo sapiens) (P06280 whole entry, looked up): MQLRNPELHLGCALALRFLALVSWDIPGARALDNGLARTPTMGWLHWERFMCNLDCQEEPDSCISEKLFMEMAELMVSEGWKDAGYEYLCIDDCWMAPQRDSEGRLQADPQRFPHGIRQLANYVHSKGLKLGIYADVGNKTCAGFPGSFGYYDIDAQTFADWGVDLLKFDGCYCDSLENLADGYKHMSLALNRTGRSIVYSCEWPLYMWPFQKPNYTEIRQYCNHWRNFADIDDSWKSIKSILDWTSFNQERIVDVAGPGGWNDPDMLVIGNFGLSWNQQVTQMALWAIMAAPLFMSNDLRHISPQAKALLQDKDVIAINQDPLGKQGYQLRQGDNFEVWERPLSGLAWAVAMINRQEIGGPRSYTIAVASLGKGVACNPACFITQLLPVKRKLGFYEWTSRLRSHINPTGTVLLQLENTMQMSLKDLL
Chain of Glucocorticoid receptor (Homo sapiens) (P04150 whole entry, looked up, the tested form may be a part): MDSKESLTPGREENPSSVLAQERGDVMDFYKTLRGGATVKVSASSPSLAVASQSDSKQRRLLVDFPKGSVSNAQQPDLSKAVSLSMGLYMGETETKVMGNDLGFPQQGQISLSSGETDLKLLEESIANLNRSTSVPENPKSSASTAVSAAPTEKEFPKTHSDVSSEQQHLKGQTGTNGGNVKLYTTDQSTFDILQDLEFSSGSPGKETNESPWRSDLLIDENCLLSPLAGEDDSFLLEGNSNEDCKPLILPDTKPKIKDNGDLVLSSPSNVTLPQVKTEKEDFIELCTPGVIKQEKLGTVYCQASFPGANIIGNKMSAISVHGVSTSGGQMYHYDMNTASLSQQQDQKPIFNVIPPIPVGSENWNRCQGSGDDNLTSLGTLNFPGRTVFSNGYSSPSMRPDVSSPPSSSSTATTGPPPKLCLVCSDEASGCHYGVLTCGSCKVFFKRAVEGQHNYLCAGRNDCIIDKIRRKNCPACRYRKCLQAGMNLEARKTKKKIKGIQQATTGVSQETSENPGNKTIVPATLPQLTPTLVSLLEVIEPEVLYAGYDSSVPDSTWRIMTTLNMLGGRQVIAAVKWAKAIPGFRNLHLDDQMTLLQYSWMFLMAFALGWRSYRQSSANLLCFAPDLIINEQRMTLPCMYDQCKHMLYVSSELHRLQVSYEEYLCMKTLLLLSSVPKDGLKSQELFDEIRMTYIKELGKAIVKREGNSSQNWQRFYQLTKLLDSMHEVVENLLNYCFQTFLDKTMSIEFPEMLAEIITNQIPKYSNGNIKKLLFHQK
Chain of Ubiquitin carboxyl-terminal hydrolase 1 (Homo sapiens) (O94782 whole entry, looked up): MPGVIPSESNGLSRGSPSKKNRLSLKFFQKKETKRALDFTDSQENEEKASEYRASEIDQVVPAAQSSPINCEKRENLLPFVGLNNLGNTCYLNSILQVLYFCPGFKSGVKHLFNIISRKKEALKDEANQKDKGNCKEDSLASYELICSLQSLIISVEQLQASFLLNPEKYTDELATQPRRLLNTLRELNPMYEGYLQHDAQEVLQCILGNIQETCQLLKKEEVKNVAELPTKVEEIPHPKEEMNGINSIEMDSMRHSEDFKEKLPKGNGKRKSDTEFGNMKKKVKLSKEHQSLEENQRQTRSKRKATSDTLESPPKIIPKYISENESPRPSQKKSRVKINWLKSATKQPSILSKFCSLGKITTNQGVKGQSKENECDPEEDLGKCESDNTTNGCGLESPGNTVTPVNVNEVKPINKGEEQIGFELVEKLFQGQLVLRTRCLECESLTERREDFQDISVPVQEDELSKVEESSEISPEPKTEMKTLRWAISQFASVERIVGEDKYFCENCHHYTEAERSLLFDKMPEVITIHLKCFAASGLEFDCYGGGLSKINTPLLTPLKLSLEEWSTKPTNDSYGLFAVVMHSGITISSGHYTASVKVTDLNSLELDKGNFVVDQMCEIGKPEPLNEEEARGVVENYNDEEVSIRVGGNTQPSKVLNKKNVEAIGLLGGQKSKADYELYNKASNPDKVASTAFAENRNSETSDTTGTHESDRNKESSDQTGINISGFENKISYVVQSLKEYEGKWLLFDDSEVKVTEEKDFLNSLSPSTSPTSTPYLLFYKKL

Consider `C=CCN1CC[C@@]23CCCC[C@@H]2[C@@H]1Cc1ccc(O)cc13`, for which the activity change, negative = inhibition in assay [1] was -10.4% [at 38 µM]; in [2], -24.3% [at 38 µM]. Further, the Potency in assay [3] and in [4] was above 46 µM in each case. Also, the outcome in assay [5], in assay [6], in assay [8], in [11], in assay [12] and in assay [13] was inactive. Besides, the molecule was classed as inactive in [14] and in assay [15]. The Potency result in assay [7], in assay [9] and in [10] was “inactive” throughout.

For the molecule `O[C@@H]1CCCC[C@H]1N1CCC(c2ccccc2)CC1`, the activity change, negative = inhibition was -6.58% [at 38 µM] in assay [1] and -6.89% [at 38 µM] in assay [2]. For the same molecule, the result in assay [16], in assay [5], in assay [6], in assay [8], in assay [11] and in assay [13] was inactive. Also, the call in assay [14] was inactive. Besides, the Potency in assay [4] is above 46 µM; in assay [17], 14.1 µM (active). In addition, the Potency result in [7], in assay [9] and in assay [10] was “inactive” in each case.

Take `CC1(C)CC(=O)C(C=NCCN2CCN(C(=O)Cc3ccc(F)cc3)CC2)=C(O)C1`: the activity change, negative = inhibition in assay [1] was -0.912%. In addition, the call in assay [16] was inactive. Further, the Potency in assay [3] is above 20.6 µM.

`C[C@H]1C[C@@H](C)C(=O)[C@@H]([C@H](O)CC2CC(=O)NC(=O)C2)C1`: the activity change, negative = inhibition in assay [1] was -97.3% (active); in assay [2], -119% (active). Further, the outcome in assay [5] and in [6] was inactive. The Potency result in assay [18] was “inactive”.

With `CC1CN=C(Nc2ccc(N(C)C)cc2)S1` (configuration not stated), the activity change, negative = inhibition in assay [1] is 17.8%; in assay [2], -26.5%. In addition, the result in assay [16] was inactive. Also, the activation in [19] was 1.86%.

As to `CCOC(=O)c1cc(C)n(CCc2cnc[nH]2)c1C`, in assay [1], the activity change, negative = inhibition was 3.65%. Also, the outcome in [16] was inactive.

Consider `CCc1nc(N2CCNCC2)c(C#N)c2c1CSC(C)(C)C2`, for which the activity change, negative = inhibition in assay [1] was -1.4%. In assay [16], the molecule was called inactive. The Potency in [3] was above 20.6 µM.

As to `Oc1ccc2c3c1O[C@@H]1[C@@H](O)CC[C@]4(O)[C@H](C2)N(CC2CCC2)CC[C@@]314`, the results for the activity change, negative = inhibition in [1] and in assay [2] were 2.34% [at 38 µM] and 2.45% [at 38 µM], respectively. Besides, the molecule was called inactive in assay [16], in [5], in assay [6], in [11], in assay [12] and in assay [13]. The molecule was called inactive in [14] and in assay [15]. The Potency in assay [3] and in assay [4] was above 46 µM each time. Also, the Potency entry in assay [7], in assay [20], in [9] and in [10] was “inactive” each time.
